# From PubChem BioAssay (NCATS)
# Records with an inconclusive call do not appear. Where a call stands in place of a potency, no number is given. Calls of active or inactive are those of the source. The call rests on the fitted dose curve; in most records, active means well fitted curve in the direction sought with a large enough effect; inconclusive means small, poorly fitted or top-dose-only effect, or another doubt; inactive means no such curve, though single readings can be large; an effect the other way counts as inactive or inconclusive.
# Tests used:
# [1] = qHTS of pediatric cancer cell lines to identify multiple opportunities for drug repurposing: Primary screen for A673 cells (AID 1347092); further: nearly all actives have a fitted effect of over 45% in size; further: potency means the concentration at half of the fitted maximal effect
# Outline: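 Luminescence from CellTiter-Glo, taken after 15 min at room temperature, served as the proxy for metabolically active cells following 48 h treatment. Both potency and efficacy were taken from curves fitted to the titration data.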
# [2] = qHTS of pediatric cancer cell lines to identify multiple opportunities for drug repurposing: Primary screen for BT-37 cells (AID 1347094); further: potency means the concentration at half of the fitted maximal effect
# Outline: (§1)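 Viability was measured as metabolically active cells after 48 hours of treatment, read by CellTiter-Glo luminescence. Compounds were tested at multiple final concentrations, giving concentration-response curves.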
# [3] = qHTS of pediatric cancer cell lines to identify multiple opportunities for drug repurposing: Primary screen for NB-EBc1 cells (AID 1347095); further: potency means the concentration at half of the fitted maximal effect
# Outline: as §1
# [4] = qHTS of pediatric cancer cell lines to identify multiple opportunities for drug repurposing: Primary screen for U-2 OS cells (AID 1347096); further: nearly all actives have a fitted effect of over 50% in size
# Outline: (§2)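 Cells (500-1,000/well) in growth media were settled 5 h at 37 degrees C, then given compounds for 48 h. Viability was read as CellTiter-Glo luminescence. Primary runs used MIPE at 11 points (0.78 nM-46 µM) and NPC at 8 points (0.59 nM-46 µM); follow-ups used 11 points.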
# [5] = qHTS of pediatric cancer cell lines to identify multiple opportunities for drug repurposing: Primary screen for Saos-2 cells (AID 1347097); further: nearly all actives have a fitted effect of over 40% in size; further: potency means the concentration at half of the fitted maximal effect
# Outline: as §1
# [6] = qHTS of pediatric cancer cell lines to identify multiple opportunities for drug repurposing: Primary screen for SK-N-SH cells (AID 1347098); further: nearly all actives have a fitted effect of over 65% in size; further: potency means the concentration at half of the fitted maximal effect
# Outline: (§3)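 Cells (500-1,000/well) rested 5 h, then received compounds for 48 h; metabolically active cells were measured by CellTiter-Glo luminescence. Final concentrations spanned up to 46 µM (MIPE, 11-point) or 0.59 nM-46 µM (NPC, 8-point) in primary screens, 11-point in follow-ups.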
# [7] = qHTS of pediatric cancer cell lines to identify multiple opportunities for drug repurposing: Primary screen for NB1643 cells (AID 1347099); further: nearly all actives have a fitted effect of over 50% in size; further: potency means the concentration at half of the fitted maximal effect
# Outline: as §1
# [8] = qHTS of pediatric cancer cell lines to identify multiple opportunities for drug repurposing: Primary screen for LAN-5 cells (AID 1347100); further: potency means the concentration at half of the fitted maximal effect
# Outline: as §2
# [9] = qHTS of pediatric cancer cell lines to identify multiple opportunities for drug repurposing: Primary screen for BT-12 cells (AID 1347101); further: nearly all actives have a fitted effect of over 25% in size; further: potency means the concentration at half of the fitted maximal effect
# Outline: as §3
# [10] = qHTS of pediatric cancer cell lines to identify multiple opportunities for drug repurposing: Primary screen for Rh18 cells (AID 1347102); further: nearly all actives have a fitted effect of over 65% in size; further: potency means the concentration at half of the fitted maximal effect
# Outline: as §2
# [11] = qHTS of pediatric cancer cell lines to identify multiple opportunities for drug repurposing: Primary screen for RD cells (AID 1347104); further: nearly all actives have a fitted effect of over 55% in size; further: potency means the concentration at half of the fitted maximal effect
# Outline: as §1
# [12] = qHTS of pediatric cancer cell lines to identify multiple opportunities for drug repurposing: Primary screen for MG 63 (6-TG R) cells (AID 1347105); further: nearly all actives have a fitted effect of over 50% in size; further: potency means the concentration at half of the fitted maximal effect
# Outline: as §1
# [13] = qHTS of pediatric cancer cell lines to identify multiple opportunities for drug repurposing: Primary screen for control Hh wild type fibroblast cells (AID 1347106);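 further: series mostly up to about 46 µM; a drop in luminescence marks cytotoxicity and a rise apparent proliferation; nearly all actives have a fitted effect of over 55% in size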
# Outline: as §2
# [14] = qHTS of pediatric cancer cell lines to identify multiple opportunities for drug repurposing: Primary screen for Rh30 cells (AID 1347107); further: series mostly up to about 46 µM; nearly all actives have a fitted effect of over 75% in size
# Outline: as §2
# [15] = qHTS of pediatric cancer cell lines to identify multiple opportunities for drug repurposing: Primary screen for Rh41 cells (AID 1347108); further: nearly all actives have a fitted effect of over 70% in size; further: potency means the concentration at half of the fitted maximal effect
# Outline: as §1
# [16] = qHTS of pediatric cancer cell lines to identify multiple opportunities for drug repurposing: Primary screen for SK-N-MC cells (AID 1347093); further: potency means the concentration at half of the fitted maximal effect
# Outline: (§4)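 Metabolically active cells were quantified by ATP-dependent luminescence (CellTiter-Glo, 15 min at room temperature) following 48 h treatment. Cells had been plated at 500-1,000 per well and settled for 5 h beforehand.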
# [17] = qHTS of pediatric cancer cell lines to identify multiple opportunities for drug repurposing: Primary screen for OHS-50 cells (AID 1347103); further: nearly all actives have a fitted effect of over 40% in size; further: potency means the concentration at half of the fitted maximal effect
# Outline: as §3
# [18] = qHTS of pediatric cancer cell lines to identify multiple opportunities for drug repurposing: Confirmatory screen for NB1643 cells (AID 1347109); further: potency means the concentration at half of the fitted maximal effect; nearly all actives have a fitted effect of over 45% in size
# Outline: as §2
# [19] = qHTS of pediatric cancer cell lines to identify multiple opportunities for drug repurposing: Confirmatory screen for A673 cells (AID 1347110);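 further: potency means the concentration at half of the fitted maximal effect; cells exposed to compound for 48 h before the viability read; nearly all actives have a fitted effect of over 65% in size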
# Outline: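 qHTS titration format: primary MIPE 0.78 nM-46 µM (11 pts), NPC 0.59 nM-46 µM; confirmation 11 pts. 48 h, CTG luminescence.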
# [20] = qHTS of pediatric cancer cell lines to identify multiple opportunities for drug repurposing: Confirmatory screen for SK-N-MC cells (AID 1347111);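 further: potency means the concentration at half of the fitted maximal effect; cells exposed to compound for 48 h before the readout; nearly all actives have a fitted effect of over 70% in size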
# Outline: as §4
Structure (SMILES),Potency [1],Potency [2],Potency [3],Potency [4],Potency [5],Potency [6],Potency [7],Potency [8],Potency [9],Potency [10],Potency [11],Potency [12],Potency [13],Potency [14],Potency [15],Potency [16],Potency [17],Potency [18],Potency [19],Potency [20]
CCCCc1nc(Cl)c(CO)n1Cc1ccc(-c2ccccc2-c2nn[nH]n2)cc1,inactive,inactive,inactive,inactive,inactive,inactive,inactive,inactive,inactive,inactive,inactive,inactive,inactive,inactive,inactive,,,,,
CCCCCCC[N+](CC)(CC)CCCCc1ccc(Cl)cc1,3.35 µM (active),8.71 µM (active),10.6 µM (active),,6.68 µM (active),19.4 µM (active),13.3 µM (active),2.99 µM (active),7.77 µM (active),11.9 µM (active),13.3 µM (active),,,,15 µM (active),3.35 µM (active),3.89 µM (active),14.7 µM (active),3.69 µM (active),9.27 µM (active)
O=c1c(-c2ccccc2)c1-c1ccccc1,8.41 µM (active),,,,11.9 µM (active),,8.41 µM (active),18.8 µM (active),5.5 µM (active),,18.8 µM (active),,,,,6.68 µM (active),13.8 µM (active),,,
COc1cc2c(cc1OC)C(=O)C(CC1CCN(Cc3ccccc3)CC1)C2 (stereo not given),inactive,inactive,inactive,inactive,inactive,,,,inactive,inactive,inactive,inactive,inactive,inactive,inactive,inactive,,,,
Cc1cccc(C)c1NC(=O)CN1CCN(CCCC(c2ccc(F)cc2)c2ccc(F)cc2)CC1,inactive,inactive,,inactive,inactive,inactive,inactive,,,inactive,inactive,inactive,,inactive,inactive,inactive,,,,
COc1ccc(CN2CCN(C(c3ccc(F)cc3)c3ccc(F)cc3)CC2)c(OC)c1OC,21.1 µM (active),,,,,21.7 µM (active),inactive,,,,,inactive,inactive,inactive,,,13.8 µM (active),,,
CCN(CCCc1ccccc1)CCCc1ccccc1,inactive,,inactive,inactive,inactive,,inactive,inactive,,inactive,,inactive,inactive,inactive,inactive,,,,,
CCCCCCCCCCCCCCNCCO,,inactive,inactive,inactive,inactive,inactive,inactive,inactive,inactive,inactive,inactive,inactive,inactive,inactive,inactive,inactive,,,,
COc1c(C)c2c(c(O)c1C/C=C(\C)CCC(=O)O)C(=O)OC2,,0.389 µM (active),29.9 µM (active),inactive,,,,,0.692 µM (active),,,,inactive,inactive,,0.0841 µM (active),,,2.61 µM (active),
CN1C(CCl)Nc2cc(Cl)c(S(N)(=O)=O)cc2S1(=O)=O (stereo not given),,inactive,inactive,inactive,inactive,inactive,inactive,inactive,,inactive,inactive,inactive,inactive,inactive,inactive,inactive,inactive,,,
CC(=O)O[C@]1(C(C)=O)CC[C@H]2[C@@H]3C[C@H](C)C4=CC(=O)CC[C@]4(C)[C@H]3CC[C@@]21C,,inactive,inactive,inactive,,,inactive,,,inactive,,inactive,inactive,,,33.5 µM (active),,,1.31 µM (active),23.3 µM (active)
CN(C(=O)CN(CCO)CC(=O)N(C)C(C)(C)Cc1ccccc1)C(C)(C)Cc1ccccc1,inactive,,,inactive,,,,,12.3 µM (active),,inactive,inactive,,inactive,inactive,,,,,
Oc1ccc(O)cc1,,inactive,6.68 µM (active),inactive,inactive,inactive,,7.5 µM (active),,inactive,inactive,inactive,inactive,inactive,,26.6 µM (active),,18.5 µM (active),,
Oc1c(I)cc(Cl)c2cccnc12,21.1 µM (active),,,,21.1 µM (active),27.3 µM (active),,,,,,21.1 µM (active),inactive,inactive,,,21.9 µM (active),,,
O=C1OC(c2ccc(O)cc2)(c2ccc(O)cc2)c2ccccc21,,inactive,inactive,inactive,inactive,inactive,,inactive,inactive,inactive,inactive,,inactive,inactive,inactive,inactive,inactive,,,
CNCC[C@@H](Oc1ccccc1C)c1ccccc1,,inactive,inactive,inactive,,inactive,inactive,inactive,inactive,inactive,inactive,inactive,inactive,inactive,inactive,inactive,,,,
